Among the data in PubChem BioAssay (EPA / NIEHS) are outcome and AC50 values, retold here.

Test [1] is described as follows: ATG_XTT_Cytotoxicity: Cytotoxicity Assessment in the Attagene TRANS-FACTORIAL HepG2 Assay (AID 2283584).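 For AC50: XTT signal for cell number as viability in transfected HepG2 cells; cells exposed to compound for 24 h before reading; active means loss of viability signal versus DMSO baseline.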 Put shortly: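 Transfect HepG2 with GAL4-UAS reporter units, dose compound, incubate 24 h, then measure viable cell number by XTT. Fit concentration response against DMSO baseline.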
Test [2] can be described thus: TOX21_p53_BLA_p2_viability: Viability Assessment in the Tox21 HCT-116 p53 Agonism Beta-lactamase Assay, Phase 2 (AID 2283591).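 Note: compound exposure lasted 16 h at 37 °C; actives lower the ATP signal meaning cytotoxicity.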 Put shortly:
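HCT-116 p53-bla cells (4000/well) rested 5 h at 37C, then received compounds in DMSO (217-fold dilution) for 16 h at 37C, 5% CO2. After the CCF4 read, CellTiter-Glo was added; ATP luminescence was read after 30 min at room temperature.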

Test [3] deals with Cellular tumor antigen p53 (Homo sapiens) (UniProt P04637). The experiment in a line: TOX21_p53_BLA_p2_ratio: Tox21 HCT-116 p53 Agonism Beta-lactamase Assay, Ratio, Phase 2 (AID 2283592). The procedure, abridged:
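Cleaved-to-uncleaved substrate ratio (460 vs 530 nm) measured in HCT116 cells with an inducible beta-lactamase reporter linked to p53 activity. Compounds incubated 16 h at 37C before 2 h room-temperature CCF4-AM loading.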

Test [4] is described as follows: TOX21_p53_BLA_p3_viability: Viability Assessment in the Tox21 HCT-116 p53 Agonism Beta-lactamase Assay, Phase 3 (AID 2283593).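 Note: cells exposed to compound for 16 h before reading.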 Put shortly: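 HCT-116 cells (4000/well) rested 5 h at 37C, then got DMSO compounds by pin tool (217-fold dilution) for 16 h at 37C, 5% CO2. After the bla read, CellTiter-Glo was added and luminescence read at 30 min, room temperature.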

In test [5] the target is Cellular tumor antigen p53 (Homo sapiens) (UniProt P04637). The test can be described thus: TOX21_p53_BLA_p3_ratio: Tox21 HCT-116 p53 Agonism Beta-lactamase Assay, Ratio, Phase 3 (AID 2283596). The procedure, abridged: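 Cells were seeded at 4000/well, rested 5 h at 37C, then dosed with DMSO compound solutions (217-fold dilution) for 16 h. CCF4-AM substrate was loaded for 2 h at room temperature, and the 460/530 nm emission ratio was fitted for gain of signal versus DMSO.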

Test [6] shares this target. The experiment in a line: TOX21_p53_BLA_p5_ratio: Tox21 HCT-116 p53 Agonism Beta-lactamase Assay, Ratio, Phase 5 (AID 2283599). The procedure, abridged: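 HCT-116 cells carrying a p53-inducible beta-lactamase reporter were seeded at 4000 cells/well and dosed after 5 h with compound in DMSO (217-fold dilution). After 16 h at 37C, CCF4-AM substrate was added for 2 h, and the 460/530 nm emission ratio was scored as gain-of-signal versus DMSO.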

The target is the same in test [7]. The experiment in a line: TOX21_p53_BLA_p4_ratio: Tox21 HCT-116 p53 Agonism Beta-lactamase Assay, Ratio, Phase 4 (AID 2283601). The procedure, abridged:
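HCT116 cells carrying an inducible beta-lactamase reporter were plated at 4000 cells/well, rested 5 h, then exposed to compounds in DMSO (217-fold dilution) for 16 h at 37C. CCF4-AM substrate was loaded 2 h at room temperature; 460/530 nm emission ratio scored gain-of-signal versus DMSO.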

A short description of test [8]: TOX21_p53_BLA_p4_viability: Viability Assessment in the Tox21 HCT-116 p53 Agonism Beta-lactamase Assay, Phase 4 (AID 2283597).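 Note: hits lower the luminescence signal meaning cytotoxicity.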 The procedure, abridged:
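Viability is taken as cellular ATP: after 16 h compound exposure of HCT116 cells and a 2 h room-temperature CCF4-AM substrate step, CellTiter-Glo reagent is added and luminescence is measured 30 min later.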

The nature of test [9]: TOX21_p53_BLA_p5_viability: Viability Assessment in the Tox21 HCT-116 p53 Agonism Beta-lactamase Assay, Phase 5 (AID 2283600). Put shortly: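 Viability is taken from cellular ATP content, measured by luciferase luminescence in the same wells after the beta-lactamase ratio read. Cells are seeded at 4000 per well and exposed to DMSO-dissolved compounds, diluted 217-fold, for 16 h.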

Results filed as inconclusive are left out. The source made the active and inactive calls. Rule for the calls: active = hit-call score of the fitted dose curve at least 0.9, where 1 is the maximum; inconclusive = response in the unintended direction; inactive = score below 0.9.

Sequence of Cellular tumor antigen p53 (Homo sapiens) (P04637 whole entry, looked up): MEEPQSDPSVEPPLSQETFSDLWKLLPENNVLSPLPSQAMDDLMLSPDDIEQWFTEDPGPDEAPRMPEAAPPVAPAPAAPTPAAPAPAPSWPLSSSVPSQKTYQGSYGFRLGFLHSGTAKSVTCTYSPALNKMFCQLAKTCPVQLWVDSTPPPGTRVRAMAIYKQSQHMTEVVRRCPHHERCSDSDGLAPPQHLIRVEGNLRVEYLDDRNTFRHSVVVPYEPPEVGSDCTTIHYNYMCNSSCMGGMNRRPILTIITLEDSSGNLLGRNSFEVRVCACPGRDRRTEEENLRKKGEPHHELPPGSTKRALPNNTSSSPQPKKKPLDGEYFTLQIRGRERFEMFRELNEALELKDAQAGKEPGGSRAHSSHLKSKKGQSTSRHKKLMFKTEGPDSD

For the molecule `CC(=O)Nc1ccc(C)cc1C`, the molecule was classed as inactive in [1], in test [2], in test [3], in test [4], in test [5] and in test [6]. Besides, in test [7], the result was inactive.

In the case of `CCCCCCCCCCCCCCCCCC(=O)OCC(CC)CCCC` (configuration not stated), the molecule was classed as inactive in test [1], in test [2], in test [3], in test [4], in test [8] and in test [6]. Besides, the outcome in test [7] was inactive.

For the molecule `O=C(O)Cc1cccc2ccccc12`, the outcome in test [1], in [2], in test [3], in test [4], in [5] and in test [8] was inactive. Further, the outcome in [6], in [9] and in test [7] was inactive.

For `C#C[C@]1(O)CC[C@H]2[C@@H]3CCC4=Cc5oncc5C[C@]4(C)[C@H]3CC[C@@]21C`, the AC50 in test [1] is 151 µM (active). For the same molecule, the molecule was classed as inactive in test [2], in test [3], in [4], in test [5], in test [8] and in test [6]. Moreover, the outcome in [9] and in test [7] was inactive.

On to `O=c1[nH]c(=O)n([C@H]2CCCO2)cc1F`, for which the molecule was called inactive in [1], in [2], in [3], in [4], in test [5] and in test [8]. For the same molecule, the outcome in test [6], in test [9] and in test [7] was inactive.

For the molecule `O=P(c1ccccc1)(c1ccccc1)c1ccccc1`, the result in test [1], in [2], in test [3], in [4] and in test [8] was inactive.

On to `N#Cc1ccccc1`, for which the result in test [1], in [2], in test [3], in [4], in test [5] and in test [8] was inactive. Moreover, the result in test [6], in test [9] and in test [7] was inactive.

For the molecule `C[C@]12CC[C@H]3[C@@H](CCC4=CC(=O)CC[C@@]43C)[C@@H]1CC[C@@H]2C(=O)CO`, the molecule was classed as inactive in test [1], in test [2], in test [3], in test [4], in test [5] and in [8]. The result in test [6], in [9] and in test [7] was inactive.

Take `CC(=O)[C@H]1CC[C@H]2[C@@H]3CC=C4C[C@@H](O)CC[C@]4(C)[C@H]3CC[C@]12C`: the molecule was called inactive in test [1], in test [2], in [3], in test [4], in test [5] and in test [8]. In addition, the outcome in test [6] and in test [7] was inactive.

Regarding `CC(C)C(C)(C)C(C)(C)C(C)(C)S`, the molecule was classed as inactive in test [1], in test [2], in test [3], in [4], in test [5] and in test [8]. Moreover, the result in [6] and in test [7] was inactive.

With `CCCCCCCCCCCCCCCC(=O)O`, the call in test [1], in test [2], in [3], in test [4], in [5] and in test [8] was inactive. Further, the outcome in test [6], in test [9] and in [7] was inactive.

Turning to `O=C(O)CCCCCCCC(=O)O`, the call in test [1], in [2], in test [3], in test [4], in test [5] and in test [8] was inactive. Besides, the outcome in [6], in test [9] and in [7] was inactive.

For the molecule `O=C(Oc1ccccc1)c1ccc(O)cc1`, the result in test [1], in test [2], in [3], in [4], in test [5] and in test [6] was inactive. For the same molecule, the molecule was classed as inactive in test [9] and in test [7].

As to `CC(=O)OCc1ccc2c(c1)OCO2`, the call in test [1], in [2], in test [3], in test [4], in test [5] and in test [6] was inactive. Moreover, the molecule was called inactive in [9] and in test [7].

On to `CC1(C)CCC(C)(C)c2cc(C(=O)Nc3ccc(C(=O)O)cc3)ccc21`, for which, in [1], the result was inactive. Moreover, the AC50 in test [2] is 28.1 µM (active); in test [3], 61.2 µM (active); in test [4], 46.1 µM (active); in test [5], 72.4 µM (active); in test [8], 32.5 µM (active); in test [6], 46.2 µM (active). Moreover, the figures for the AC50 in [9] and in test [7] were 39.5 µM (active) and 46.9 µM (active), respectively.

With `C[C@H]1C[C@H]2[C@@H]3CCC4=CC(=O)C=C[C@]4(C)[C@@]3(F)[C@@H](O)C[C@]2(C)[C@@]1(O)C(=O)COP(=O)(O)O`, the molecule was called inactive in test [1], in [2], in test [3], in test [4], in test [5] and in test [8]. Further, the outcome in [9] was inactive.

For `Clc1nc(C(Cl)(Cl)Cl)c(Cl)c(Cl)c1Cl`, the outcome in test [1], in [2], in [3], in test [4], in test [5] and in test [8] was inactive. Also, the result in test [6], in [9] and in test [7] was inactive.

Regarding `CCN(CC)CCOC(=O)c1ccc(N)cc1`, the molecule was classed as inactive in test [1], in test [2], in test [3], in test [4], in test [5] and in test [8]. Besides, the result in test [6], in test [9] and in test [7] was inactive.

Turning to `c1ccc(CCCc2ccccn2)cc1`, the molecule was classed as inactive in test [1], in [2], in test [3], in test [4], in test [5] and in test [6]. For the same molecule, the outcome in [9] and in test [7] was inactive.

For the molecule `Nc1cccc(S(=O)(=O)c2cccc(N)c2)c1`, the result in [1], in [2], in test [3], in test [4], in test [5] and in test [8] was inactive. Further, the outcome in [6], in [9] and in test [7] was inactive.

Regarding `COCCCOc1ccnc(CS(=O)c2nc3ccccc3[nH]2)c1C` (configuration not stated), the result in [1], in test [2], in [3], in test [4], in [5] and in test [8] was inactive. In addition, the result in test [6], in test [9] and in test [7] was inactive.

On to `COC(=O)Cc1cccc2ccccc12`, for which the molecule was called inactive in test [1], in test [2], in [3], in test [4], in [5] and in [8]. The result in [6], in [9] and in [7] was inactive.

In the case of `CCCC(=O)C(C)=O`, the result in [1], in test [2], in test [3], in [4], in [5] and in test [6] was inactive. Also, the result in test [9] and in [7] was inactive.

On to `CC(C)c1cccc(O)c1`, for which the call in test [1], in test [2], in test [3], in test [4], in test [5] and in test [8] was inactive. Also, the outcome in test [6] and in [7] was inactive.

Turning to `CN(CCOc1ccc(CC2SC(=O)NC2=O)cc1)c1ccccn1` (configuration not stated), the call in test [1], in test [2], in test [3], in test [4], in [5] and in test [8] was inactive. The outcome in [6] and in [7] was inactive.
